These results are taken from PubChem BioAssay (NCATS).

The target in test [1] is Lysosomal acid glucosylceramidase (Homo sapiens) (UniProt P04062). Put plainly: Glucocerebrosidase-p2 (AID 348; in the data active = potency below about 10 µM; also: potency is read from the fitted curve at half-maximal effect). The settings on record: purified GBA, blue fluorogenic substrate, 40 min. The method in brief: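 Normal human glucocerebrosidase (0.2 nM) with blue fluorogenic substrate (80 uM final) in citrate/phosphate pH 5.9 with 10mM sodium taurocholate, 0.01% tween-20; 40 min RT, NaOH/glycine stop; fluorescence Ex 365/Em 440; AC50 from a titration from 0.6 nM upwards.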

Test [2] can be described thus: AP1 Signaling Pathway (AID 357). Also: % is scaled to controls: 0 for no effect and ±100 for the full control effect. The settings on record: ME-180 AP-1-bla reporter, EGF-induced, beta-lactamase ratio, 5 h; at 7.69 µM (top of the series) unless noted. The method in brief: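 Read-out was the 460nm/530nm emission ratio (excitation 405nm) after CCF4 loading for 2.5 hours at room temperature. Cells carried an AP-1-driven beta-lactamase reporter, were stimulated with EC50 EGF plus compound for 5 hours, and AC50 values came from titrations.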

Test [3] has as its target Cytochrome P450 1A2 (Homo sapiens) (UniProt P05177). Put plainly: p450-cyp1a2 (AID 410; calls by dose curve; also: potency is read from the fitted curve at half-maximal effect). The note with it: recombinant CYP1A2, luciferin-ME demethylation, luminescence; series mostly up to 57 µM. The procedure, abridged: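 Luminescent demethylation readout: Luciferin-ME (100uM, equal to Km) turned over by 20nM CYP1A2 for 60 min at room temperature after NADPH regeneration addition, following 10 min compound preincubation. Normalization used 57 uM furafylline as full inhibition.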

A short description of test [4]: NFAT Signaling Pathway (AID 444).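 Also: carbachol stimulus at about its EC50 of 1 µM final; % is scaled to controls: 0 for no effect and ±100 for the full control effect.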 The note with it: Jurkat NFAT-bla M1, carbachol, beta-lactamase ratio, 5 h; at 7.69 µM (top of the series) unless noted. The procedure, abridged: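 Jurkat cells with NFAT-driven β-lactamase reporter and co-expressed M1 receptor, stimulated with carbachol (final 1 uM, ~EC50), compound titration, 5 h at 37 °C. CCF4 loaded 1 h at RT; 460/530 nm ratio gave %activity and AC50.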

Test [5] can be described thus: Stat Signaling Pathway (AID 446).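 Also: ME-180 cervical cancer cells given 40 pM IL-6 alongside compound; SIE-controlled beta-lactamase reporter measured as 460/530 nm FRET emission ratio; % is scaled to controls: 0 for no effect and ±100 for the full control effect.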 The settings on record: ME-180 (cervical carcinoma) SIE beta-lactamase reporter, IL-6 stimulated, 5 h; at 7.69 µM (top of the series) unless noted. The procedure, abridged: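 FRET read-out (405 nm excitation, 460/530 nm emission) of a beta-lactamase reporter under a STAT-inducible element in ME-180 cervical carcinoma cells. Cells with compound receive 40 pM IL-6 for 5 h. Values are normalised to AC90 stimulation and AC90 JAK-inhibitor controls.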

In test [6] the target is Glucocorticoid receptor (Homo sapiens) (UniProt P04150). Put plainly: GR-GFP Redistribution (AID 450;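 active = compounds whose dose series gives a full or clear partial fitted curve of increased nuclear translocation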; also: potency is read from the fitted curve at half-maximal effect). The note with it: U2OS GR-GFP nuclear translocation, laser cytometry, 2 h.
For test [7] the target is unchanged. Kind of test: GR-EFC Redistribution (AID 451; calls by dose curve; also: potency is read from the fitted curve at half-maximal effect). The settings on record: CHO-K1 GR-EFC translocation, beta-gal luminescence, 2 h. The method in brief: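 CHO-K1 cells expressing nuclear EA and GR-ED fragments of b-gal; compounds titrated up to 46 uM final, 2 h at 37 C. GR nuclear translocation read as complemented b-gal luminescence after 1 h RT detection.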
For test [8], the target named is Mitogen-activated protein kinase 10 (Mus musculus) (UniProt Q61831). Put plainly: JNK3 AlphaScreen Assay (AID 530).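 Also: kinase came from lysate of stimulated human HepG2 cells; signal reports phosphorylation of biotinylated GST-cJun 1-79 at Ser73 with 10 µM ATP; % is scaled to controls: 0 for no effect and ±100 for the full control effect.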 The note with it: JNK3 lysate, c-Jun phosphorylation; series mostly up to 57.1 µM. The procedure, abridged: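 Activity was read by AlphaScreen after JNK3-containing HepG2 lysate (cytokine pre-activated) phosphorylated biotinylated GST-cJun with 10 uM ATP at room temperature. Phospho-Ser73 cJun antibody with Protein-A acceptor beads provided detection.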
Background: Bead proximity is the source of the signal in Alpha formats.

Test [9] has as its target 3',5'-cyclic-AMP phosphodiesterase 4B (Homo sapiens) (UniProt Q07343). Kind of test: qHTS Assay for Inhibitors of PDE-IV (AID 607; active = well fitted activation curve with a large enough effect in the main read-out, with a control signal flat, not every such curve was filed as active; also: % of control where 0% means no effect). The settings on record: HEK293 ACTOne CNG channel cells, membrane potential fluorescence; series mostly up to 22.9 µM. The procedure, abridged: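 Cell-based read-out of cAMP via a modified cyclic nucleotide-gated channel and membrane potential dye (535/590 nm) in HEK293 cells expressing PDE4 endogenously. Compounds tested up to 22.9 uM final; 100 uM RO 20-1724 reference.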
(In general: qHTS replaces the single test concentration by a dilution series.)

Test [10] concerns the target Cytochrome P450 3A4 (Homo sapiens) (UniProt P08684). Kind of test: qHTS Assay for Activators of Cytochrome P450 3A4 (AID 885; active = well fitted curve in the direction sought with a large enough effect; an effect the other way counts as inactive or inconclusive; also: nearly all actives have a fitted effect of over 65% in size). The settings on record: recombinant CYP3A4, Luciferin-PPXE luminescence, 60 min; series mostly up to 57.1 µM. The method in brief: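 Luminescent readout of luciferin formed from 25 uM Luciferin-PPXE (KM level) by 20 nM CYP3A4 in 200 mM KPO4, with 60 min NADPH-driven reaction at room temperature after 10 min compound exposure. Ketoconazole (57 uM) defined 100% inhibition.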

Test [11] is described as follows: Primary qHTS for small molecule stabilizers of the endoplasmic reticulum resident proteome: Secreted ER Calcium Modulated Protein (SERCaMP) assay (AID 1508630; active = well fitted curve in the direction sought with a large enough effect; an effect the other way counts as inactive or inconclusive; also: % is scaled to controls: 0 for no effect and ±100 for the full control effect). The note with it: SH-SY5Y GLuc-SERCaMP (Gaussia luciferase released on ER calcium loss) secretion, thapsigargin, luminescence; series mostly up to 38.4 µM. The procedure, abridged: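 The SH-SY5Y reporter protocol was run at 3 concentrations up to 38.3 uM (primary) or 11 concentrations (follow-up): 16 h compound, 100 nM thapsigargin for 4 h, then extracellular luciferase luminescence.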

In test [12] the target is Cytochrome P450 3A4 (Homo sapiens) (UniProt P08684). Kind of test: qHTS Assay for Inhibitors and Substrates of Cytochrome P450 3A4 (AID 884; active = well fitted curve in the direction sought with a large enough effect; an effect the other way counts as inactive or inconclusive; also: potency is read from the fitted curve at half-maximal effect; nearly all actives have a fitted effect of over 50% in size). The settings on record: recombinant CYP3A4, Luciferin-PPXE luminescence; series mostly up to 57.1 µM. The method in brief: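 Luminescent readout of luciferin produced by CYP3A4 (20 nM) dealkylation of Luciferin-PPXE, 25 uM (its KM). NADPH-driven reaction ran 60 min at RT after 10 min compound preincubation; data scaled to 57 uM ketoconazole as 100% inhibition.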

Test [13] addresses Cytochrome P450 2C19 (Homo sapiens) (UniProt P33261). Kind of test: qHTS Assay for Inhibitors and Substrates of Cytochrome P450 2C19 (AID 899; active = well fitted curve in the direction sought with a large enough effect; an effect the other way counts as inactive or inconclusive; also: % is scaled to controls: 0 for no effect and ±100 for the full control effect; nearly all actives have a fitted effect of over 60% in size). The note with it: recombinant CYP2C19, luciferin-H EGE luminescence; series mostly up to 57.1 µM. The procedure, abridged:
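Luminescent read-out of luciferin formed from Luciferin-H EGE (10uM, equal to KM). Enzyme 5nM in 50mM KPO4; compound added, 10 min at 37C, then NADPH regenerating system for 60 min at 37C. Full inhibition defined by 57uM ketoconazole.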

Values without a mark were called inactive. Results filed as inconclusive are left out. The source made the active and inactive calls. Unless noted, calls follow the shape of the dose curve; as a rule, active = well fitted curve in either direction with a large enough effect (not every such curve was filed as active); inconclusive = small, poorly fitted or top-dose-only effect, or another doubt; inactive = flat fitted curve, though single readings scatter.

Glucocorticoid receptor (Homo sapiens), sequence (P04150 whole entry, looked up, the tested form may be a part): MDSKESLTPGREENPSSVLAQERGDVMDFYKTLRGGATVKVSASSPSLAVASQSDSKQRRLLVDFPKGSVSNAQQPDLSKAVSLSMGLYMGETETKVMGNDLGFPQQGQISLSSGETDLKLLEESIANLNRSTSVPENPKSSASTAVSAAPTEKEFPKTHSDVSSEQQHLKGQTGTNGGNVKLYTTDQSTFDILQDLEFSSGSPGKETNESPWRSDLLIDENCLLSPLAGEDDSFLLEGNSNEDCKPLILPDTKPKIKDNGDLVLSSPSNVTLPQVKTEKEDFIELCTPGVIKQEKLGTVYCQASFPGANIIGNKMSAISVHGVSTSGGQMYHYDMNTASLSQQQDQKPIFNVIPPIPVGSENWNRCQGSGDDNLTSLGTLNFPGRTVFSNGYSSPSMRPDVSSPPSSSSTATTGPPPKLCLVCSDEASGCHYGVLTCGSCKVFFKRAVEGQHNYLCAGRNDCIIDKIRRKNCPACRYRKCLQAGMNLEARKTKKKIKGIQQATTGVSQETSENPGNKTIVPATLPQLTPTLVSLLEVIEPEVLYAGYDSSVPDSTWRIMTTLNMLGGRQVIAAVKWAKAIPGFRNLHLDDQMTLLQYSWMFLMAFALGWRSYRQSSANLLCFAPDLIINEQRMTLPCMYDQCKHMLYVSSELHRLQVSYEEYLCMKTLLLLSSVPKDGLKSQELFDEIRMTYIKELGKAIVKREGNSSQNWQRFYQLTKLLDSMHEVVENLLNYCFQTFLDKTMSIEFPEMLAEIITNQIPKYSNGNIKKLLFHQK
Cytochrome P450 1A2 (Homo sapiens), sequence (P05177 whole entry, looked up): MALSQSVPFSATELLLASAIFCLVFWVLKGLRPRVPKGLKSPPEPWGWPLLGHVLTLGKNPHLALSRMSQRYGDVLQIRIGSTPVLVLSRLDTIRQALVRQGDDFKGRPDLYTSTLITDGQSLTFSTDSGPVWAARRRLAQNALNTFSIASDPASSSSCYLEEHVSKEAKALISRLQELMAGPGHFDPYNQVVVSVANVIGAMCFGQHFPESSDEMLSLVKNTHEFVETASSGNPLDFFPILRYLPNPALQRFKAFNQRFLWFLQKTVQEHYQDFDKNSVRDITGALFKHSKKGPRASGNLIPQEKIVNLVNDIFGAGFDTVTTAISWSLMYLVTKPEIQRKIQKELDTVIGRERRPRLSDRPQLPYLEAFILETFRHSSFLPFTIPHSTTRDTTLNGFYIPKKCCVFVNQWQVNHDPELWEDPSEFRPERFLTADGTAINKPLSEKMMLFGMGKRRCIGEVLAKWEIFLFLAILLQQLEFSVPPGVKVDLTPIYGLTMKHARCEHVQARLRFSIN
3',5'-cyclic-AMP phosphodiesterase 4B (Homo sapiens), sequence (Q07343 whole entry, looked up): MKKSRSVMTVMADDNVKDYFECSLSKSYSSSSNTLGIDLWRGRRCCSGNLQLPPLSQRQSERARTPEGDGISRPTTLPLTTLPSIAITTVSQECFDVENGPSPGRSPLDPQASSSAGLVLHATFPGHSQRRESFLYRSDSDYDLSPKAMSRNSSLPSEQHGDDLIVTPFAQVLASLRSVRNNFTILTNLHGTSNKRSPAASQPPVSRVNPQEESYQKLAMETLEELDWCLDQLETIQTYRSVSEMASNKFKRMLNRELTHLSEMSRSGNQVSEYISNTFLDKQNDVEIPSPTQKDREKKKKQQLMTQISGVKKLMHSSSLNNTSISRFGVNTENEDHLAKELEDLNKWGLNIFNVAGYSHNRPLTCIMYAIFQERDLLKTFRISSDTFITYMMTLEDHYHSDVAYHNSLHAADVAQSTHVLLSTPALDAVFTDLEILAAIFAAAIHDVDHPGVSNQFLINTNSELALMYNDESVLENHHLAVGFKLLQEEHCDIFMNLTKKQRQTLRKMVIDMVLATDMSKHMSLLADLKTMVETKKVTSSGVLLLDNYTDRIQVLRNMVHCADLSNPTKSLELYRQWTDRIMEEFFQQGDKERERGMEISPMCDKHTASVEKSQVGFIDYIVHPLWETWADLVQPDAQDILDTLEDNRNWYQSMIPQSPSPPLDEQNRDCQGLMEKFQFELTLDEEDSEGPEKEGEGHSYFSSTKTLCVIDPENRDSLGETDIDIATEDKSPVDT
Lysosomal acid glucosylceramidase (Homo sapiens), sequence (P04062 whole entry, looked up): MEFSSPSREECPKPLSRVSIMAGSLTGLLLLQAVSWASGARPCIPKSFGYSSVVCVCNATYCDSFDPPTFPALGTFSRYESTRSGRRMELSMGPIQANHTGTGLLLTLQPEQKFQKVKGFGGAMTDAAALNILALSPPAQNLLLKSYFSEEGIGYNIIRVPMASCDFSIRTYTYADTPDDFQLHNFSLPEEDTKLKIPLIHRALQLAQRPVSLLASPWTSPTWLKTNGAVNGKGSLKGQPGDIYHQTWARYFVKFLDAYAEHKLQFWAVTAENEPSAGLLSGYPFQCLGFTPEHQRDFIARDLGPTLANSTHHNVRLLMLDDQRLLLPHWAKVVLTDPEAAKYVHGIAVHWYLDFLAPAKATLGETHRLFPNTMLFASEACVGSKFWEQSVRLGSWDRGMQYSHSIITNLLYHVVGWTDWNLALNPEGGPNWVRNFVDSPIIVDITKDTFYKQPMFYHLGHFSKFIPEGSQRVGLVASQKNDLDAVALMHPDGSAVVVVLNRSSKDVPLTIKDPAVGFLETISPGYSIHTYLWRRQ
Cytochrome P450 3A4 (Homo sapiens), sequence (P08684 whole entry, looked up): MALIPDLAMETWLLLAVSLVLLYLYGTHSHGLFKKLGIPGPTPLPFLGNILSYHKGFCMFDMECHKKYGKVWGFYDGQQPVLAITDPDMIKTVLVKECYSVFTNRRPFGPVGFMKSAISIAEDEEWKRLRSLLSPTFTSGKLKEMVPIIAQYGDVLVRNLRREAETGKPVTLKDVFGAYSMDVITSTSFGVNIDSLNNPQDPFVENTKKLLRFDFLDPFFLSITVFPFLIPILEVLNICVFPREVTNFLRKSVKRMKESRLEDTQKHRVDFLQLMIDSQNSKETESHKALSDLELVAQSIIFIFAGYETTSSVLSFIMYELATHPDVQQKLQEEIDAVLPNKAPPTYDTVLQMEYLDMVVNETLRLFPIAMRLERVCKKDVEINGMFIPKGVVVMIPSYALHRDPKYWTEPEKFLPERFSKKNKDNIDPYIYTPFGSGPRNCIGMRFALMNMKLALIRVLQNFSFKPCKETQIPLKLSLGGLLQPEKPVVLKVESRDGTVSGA
Cytochrome P450 2C19 (Homo sapiens), sequence (P33261 whole entry, looked up): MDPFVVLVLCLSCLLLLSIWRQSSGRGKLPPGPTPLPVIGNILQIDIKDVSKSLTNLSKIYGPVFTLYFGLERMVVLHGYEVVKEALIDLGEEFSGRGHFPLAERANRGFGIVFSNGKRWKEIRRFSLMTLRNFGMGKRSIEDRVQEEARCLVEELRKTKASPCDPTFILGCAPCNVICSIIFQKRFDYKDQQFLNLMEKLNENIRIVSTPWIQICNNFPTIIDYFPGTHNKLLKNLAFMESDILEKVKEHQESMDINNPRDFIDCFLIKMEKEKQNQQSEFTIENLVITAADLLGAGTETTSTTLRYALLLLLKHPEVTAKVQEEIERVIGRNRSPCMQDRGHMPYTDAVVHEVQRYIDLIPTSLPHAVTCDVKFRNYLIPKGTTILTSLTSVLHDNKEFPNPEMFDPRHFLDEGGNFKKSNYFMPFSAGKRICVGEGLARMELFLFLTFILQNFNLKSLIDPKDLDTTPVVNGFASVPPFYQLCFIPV

Turning to `Cc1nc2cnc(Oc3ccccc3)nc2n(-c2ccccc2)c1=O`, the Potency is more than 11.4 µM in test [1], 10 µM (active) in [3], more than 9.22 µM in test [6] and more than 46 µM in [7]. The activity change, negative = inhibition in test [2] was -7.96%; in [4] it was 9.01%. The activity, negative = inhibition in [5] is -3.48%. In addition, the Potency result in test [8], in test [9] and in [10] was “inactive” each time. For the same molecule, in test [11], the outcome was inactive.
`COc1cccc(Cn2c(=O)c(-c3ccccc3)nc3cnc(N(C)C)nc32)c1`: the Potency in test [1] is more than 11.4 µM; in test [3], 10 µM (active); in test [6], more than 9.22 µM; in test [7], more than 46 µM; in test [12], 6.31 µM (active). Besides, the activity change, negative = inhibition in [2] is 8.64%; in test [4] it was -16.4%. For the same molecule, the activity, negative = inhibition in test [5] was 11.4%. In test [10], the Potency entry is “inactive”. In addition, the result in [11] was inactive.
For the molecule `N#CCCn1c(=O)cnc2cnc(OCc3ccccc3)nc21`, the Potency in test [1] is more than 11.4 µM; in [3], 12.6 µM (active); in test [6], more than 9.22 µM; in test [7], more than 46 µM. The activity change, negative = inhibition is -4.07% in [2] and 0.323% in test [4]. Also, the activity, negative = inhibition in test [5] is -5.03%. In addition, the Potency result in test [8], in [9] and in test [13] was “inactive” throughout. For the same molecule, the outcome in test [11] was inactive.
With `Cc1nc2cnc(N(C)C)nc2n(C)c1=O`, the Potency in test [1] was more than 11.4 µM; in [3], 3.98 µM (active); in [6], more than 9.22 µM; in [7] it was more than 46 µM. Further, the activity change, negative = inhibition in test [2] was -9.37%; in test [4], -9.43%. Also, the activity, negative = inhibition in [5] is 0.339%. In addition, the Potency entry in [8], in [9] and in [10] was “inactive” in each case. Besides, the outcome in test [11] was inactive.
As to `O=c1c(-c2cccc(F)c2)nc2cncnc2n1-c1ccccc1`, the Potency in test [1] is more than 11.4 µM; in test [3], 10 µM (active); in test [6], more than 9.22 µM; in test [7], more than 46 µM. The activity change, negative = inhibition in test [2] is -10.3%; in [4], -2.26%. Besides, the activity, negative = inhibition in test [5] was -2.29%. Besides, the Potency entry in test [8] and in test [10] was “inactive” each time. The outcome in [11] was inactive.
As for `COc1ccc(Oc2ncc3ncc(=O)n(Cc4cccs4)c3n2)cc1`, the Potency in test [1] is more than 11.4 µM; in test [3] it was 10 µM (active); in [6] it was more than 9.22 µM; in [7], more than 46 µM; in test [12] it was 3.16 µM (active). Further, the results for the activity change, negative = inhibition in test [2] and in test [4] were -29.2% and -6.6%, respectively. Besides, the activity, negative = inhibition in test [5] is -28.6%. Besides, the Potency result in test [8], in [9] and in [10] was “inactive” each time. Moreover, the result in test [11] was inactive.
On to `Cn1c(=O)c(-c2cccc(Cl)c2)nc2cncnc21`, for which the Potency in test [1] is more than 11.4 µM; in test [3], 0.501 µM (active); in test [6], more than 9.22 µM; in [7] it was more than 46 µM. Besides, the activity change, negative = inhibition is -7.56% in [2] and -2.65% in [4]. For the same molecule, the activity, negative = inhibition in test [5] was -10.2%. Also, the Potency result in [8] and in test [9] was “inactive” in each case. Besides, the outcome in test [11] was inactive.
